Screening results from PubChem.
JMJD2A Tudor – qHTS Assay for Inhibitors of JMJD2A-Tudor Domain; Lysine-specific demethylase 4A (Homo sapiens), O75164; AlphaScreen JMJD2A-Tudor / H3K4me3 peptide binding; Potency, µM (doses to about 114 µM), inactives show at the highest dose activity change, negative = inhibition, hits mostly inhibitors; hit rate 4.4% among 390,000; AID 504339, 2011; also: % is scaled to controls: 0 for no effect and ±100 for the full control effect; nearly all actives have a fitted effect of over 50% in size
HP1b chromo inh – HTS for Inhibitors of HP1-beta Chromodomain Interactions with Methylated Histone Tails. Chromobox protein homolog 1 (Homo sapiens), P83916. hit rate 0.56% among 390,000. Potency, µM (top dose mostly 114 µM), for inactives: at the highest dose activity change, negative = inhibition, most hits filed as inhibitors. AlphaScreen HP1-beta / biotin-H3K9me3 peptide binding; also: nearly all actives have a fitted effect of over 70% in size
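HP1-beta protein (50 nM final) preincubated 30 min at room temperature with biotinylated H3(1-18)K9me3 peptide (50 nM) in PBS pH 7.4, 0.01% Tween-20, then compound added for 30 min. AlphaScreen streptavidin donor/nickel chelate acceptor beads (10 ug/mL final), 30 min dark, luminescence read.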
ALOX12 inh – Primary qHTS assay for inhibitors of human arachidonate 12S-lipoxygenase (ALOX12): Round 2; Polyunsaturated fatty acid lipoxygenase ALOX12 (Homo sapiens), P18054; AID 1671190, 2021; hit rate 1.1% among 580,000; purified 12hLO, xylenol orange hydroperoxide absorbance; Potency, µM (doses to about 108 µM), for the others: top-dose activity change, negative = inhibition, actives largely listed as inhibitors; also: % is scaled to controls: 0 for no effect and ±100 for the full control effect
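Hydroperoxide product was detected by ferrous iron/xylenol orange as the 573 to 405 nm absorbance ratio. Arachidonic acid at 40 uM (final) was turned over for 30 min at room temperature by 150 nM human 12hLO, pH 7.0 Hepes buffer, after 15 min compound preincubation.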
PLK1 PBD inh – qHTS for Inhibitors of PLK1-PDB (polo-like kinase 1 - polo-box domain): Primary Screen | hit rate 2.8% among 360,000 | AID 720504, 2013 | Potency, µM, for the others: max response, negative = inhibition, most hits filed as inhibitors | Plk1 PBD binding of FITC phosphopeptide, fluorescence polarization; also: series mostly up to about 57 µM; % is scaled to controls: 0 for no effect and ±100 for the full control effect; nearly all actives have a fitted effect of over 65% in size
Target sequence (P53350 whole entry, looked up, the tested form may be a part): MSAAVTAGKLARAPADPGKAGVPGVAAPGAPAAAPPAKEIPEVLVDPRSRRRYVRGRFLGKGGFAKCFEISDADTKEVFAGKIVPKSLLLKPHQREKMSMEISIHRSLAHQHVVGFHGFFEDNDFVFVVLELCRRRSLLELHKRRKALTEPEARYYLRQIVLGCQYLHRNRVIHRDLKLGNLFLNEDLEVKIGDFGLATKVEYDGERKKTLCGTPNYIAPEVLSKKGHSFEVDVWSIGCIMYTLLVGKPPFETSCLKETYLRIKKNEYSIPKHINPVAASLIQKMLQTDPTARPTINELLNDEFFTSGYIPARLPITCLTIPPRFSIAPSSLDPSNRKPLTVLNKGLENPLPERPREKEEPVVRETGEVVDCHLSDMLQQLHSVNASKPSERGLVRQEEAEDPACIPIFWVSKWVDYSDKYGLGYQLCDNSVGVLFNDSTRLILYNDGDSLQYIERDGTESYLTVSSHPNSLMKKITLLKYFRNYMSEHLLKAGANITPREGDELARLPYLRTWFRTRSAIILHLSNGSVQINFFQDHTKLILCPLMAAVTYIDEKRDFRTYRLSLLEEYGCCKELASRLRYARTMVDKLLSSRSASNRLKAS
G9a block – qHTS Assay for Inhibitors of Histone Lysine Methyltransferase G9a | G9a H3K9 monomethylation, AlphaScreen, 2 h | AID 504332, 2011 | Potency, µM (series often up to 102 µM), without a hit: at the highest dose activity, negative = inhibition, actives largely listed as inhibitors | Histone-lysine N-methyltransferase EHMT2 (Homo sapiens), Q96KQ7 | hit rate 8.8% among 350,000; also: % is scaled to controls: 0 for no effect and ±100 for the full control effect; nearly all actives have a fitted effect of over 75% in size
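Methyltransferase reactions run at room temperature for 2 h (20 nM enzyme, 500 nM biotin-H3K9 peptide, 20 uM SAM) after a 15 min compound preincubation; product detected by AlphaScreen beads and anti-H3K9me1 antibody.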
BAZ2B block – qHTS Assay for Inhibitors of BAZ2B. Potency, µM (doses to about 114 µM), inactives show at the highest dose activity change, negative = inhibition, actives largely listed as inhibitors. AID 504333, 2011. Bromodomain adjacent to zinc finger domain protein 2B (Homo sapiens), Q9UIF8. hit rate 4.4% among 360,000. AlphaScreen BAZ2B-H3K14Ac peptide displacement; also: % is scaled to controls: 0 for no effect and ±100 for the full control effect; nearly all actives have a fitted effect of over 60% in size
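Multi-concentration screen (max 110 uM) measuring displacement of acetylated histone H3 peptide from BAZ2B by AlphaScreen, using 50 nM protein, 50 nM peptide and 10 ug/mL streptavidin donor plus Ni-chelate acceptor beads.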
Active calls of the source: *; i = inactive; ? = inconclusive; . = no result shown; [ ] = another dose, or the depositor's remark. The list is not random: actives were taken first. Their share in the collection is about 9%. Calls follow the shape of the dose curve; as a rule, active = well fitted curve in the direction sought with a large enough effect; inconclusive = small, poorly fitted or top-dose-only effect, or another doubt; inactive = no such curve, though single readings can be large; an effect the other way counts as inactive or inconclusive. Potency is read from the fitted curve at half-maximal effect.

SMILES	JMJD2A Tudor	HP1b chromo inh	ALOX12 inh	PLK1 PBD inh	G9a block	BAZ2B block
O=c1[nH]c(CSc2nnc(-c3ccncc3)n2Cc2ccco2)nc2ccccc12	-1%	25%	0%	0%	18%	-3%
O=C(c1ccco1)N1CCN(Cc2nnnn2CC2CCCO2)CC1 (configuration not stated)	28µM*	40%	-30%	12µM*	?	-30%
Cc1cc(C)c(C(=O)CCCC(=O)O)c(C)c1	.	.	-3%	.	.	.
Cc1csc(Sc2ccc(C(=O)OCC(=O)Nc3ccc(F)cc3[N+](=O)[O-])cc2[N+](=O)[O-])n1	?	0%	-3%	-13%	35µM*	-33%
COc1ccc(-c2nnc(N3CCCCC3)c3ccccc23)cc1	-28%	20%	-33%	-8%	-1%	-1%
CCCCn1c(N)c(N(CCOC)C(=O)CSCc2ccc(C)cc2)c(=O)[nH]c1=O	-11%	46%	?	-8%	45µM*	6%
O=C(c1ccco1)N(c1ccccn1)c1ccccn1	2%	33%	0%	1%	5%[2.33 µM]	-3%
Cc1ccn2c(C(=O)CSc3ccc(Cl)cc3Cl)c(C)nc2c1	-10%[11.4 µM]	33%	.	-14%	-3%	-24%
O=c1[nH]n(-c2ccccc2)c(=O)cc1Cl	-6%	8%[57 µM]	-1%	-2%	.	.
CC(CSc1n[nH]c(=S)s1)c1ccccc1 (configuration not stated)	18µM*	50µM*	?	?	.	.
Cc1ccc(O)c([C@H](CCN(C(C)C)C(C)C)c2ccccc2)c1	-14%	24%	-10%	5%	4%[12.7 µM]	-33%
COc1ccc(/C=C2\SC(N3CCCCC3)=NC2=O)cc1OC	-25%	-22%	0%	-9%	21%	3%
O=c1c(CCc2ccccc2)nc2cnc(N3CCOCC3)nc2n1CCc1ccccc1	.	.	0%	.	7%[0.501 µM]	.
CCOc1cc(/C=C/c2nc3ccccc3s2)ccc1O	.	.	40µM*	.	.	.
Cc1ccc(S(=O)(=O)Nc2nc(C)c(C(=O)NNS(=O)(=O)c3ccccc3)s2)cc1	-13%	27%	?	-1%	50µM*	-34%
O=C(NNC(=S)NC(=O)c1sc2ccccc2c1Cl)c1ccc(Cl)cc1	?	-27%	?	?	?	-35%
COc1ccc(NC2CCCN(C(=O)c3ccc(C(C)=O)s3)C2)cc1 (configuration not stated)	-14%	35%	2%	-8%	50µM*	-39%
CC1CCN(S(=O)(=O)c2ccc3c(c2)N(C)C(=O)CC(=O)N3C)CC1	-2%	12%	-2%	13µM*	28µM*	-33%
COc1ccc(N2CCN(C(=O)c3ccc(Br)cc3)CC2)c([N+](=O)[O-])c1	79µM*	?	-11%	-7%	45µM*	25µM*
Cc1ccccc1-n1nnnc1SCC(=O)c1ccc(Br)s1	.	.	25µM*	.	.	.
O=C(NC(=S)Nc1ccc2c(c1)OCCO2)c1ccc(F)cc1Cl	-21%	4%	-12%	-9%	-17%[59 µM]	-33%
COc1cccc(NC(=O)Nc2cnccn2)c1	13%	19%	-14%	2%	-1%[59 µM]	6%
C/C(=N\NC(N)=O)c1ccc(Cl)cc1	-1%	5%	15%	1%	33%[12.7 µM]	-3%
N=c1n(CCN2CCCCC2)c2ccccc2n1CC(O)c1cccc(Br)c1 (configuration not stated)	-20%	32%	?	-7%	50µM*	-10%
Cc1cccc(NC(=O)c2nc(S(C)(=O)=O)ncc2Cl)c1	-26%	36%	-13%	.	8.9µM*	-1%
